PubChem BioAssay
Unmarked numbers belong to inactive results. Active and inactive are the calls of the source. Cut-off read from the data, not from the text of the source: active = fold change permeability below about 0.7 or above about 1.3; inactive = in between.

assay: modulators of brain endothelial barrier permeability, primary screen, cell-based, FITC-avidin fluorescence, HTS (AID 1963498); settings: actives lie on both sides; note: test concentration not given here

For `NCC(CC(=O)O)c1ccc(Cl)cc1` (stereo unspecified), which fold change permeability is on record?
The fold change permeability was 1.1.

Which fold change permeability does the source give for `COC(=O)N1CCN(C(=O)Cc2ccc(Cl)c(Cl)c2)C(CN2CCCC2)C1` (stereo unspecified) here?
Its fold change permeability is 1.3 (active).

With `CC[C@@H](C(N)=O)N1CCCC1=O` as the molecule, how does the fold change permeability read?
Its fold change permeability is 0.9.

For `CCCN(CCC)C1Cc2cc(OC)c(OC)cc2C1`, which fold change permeability is on record?
Its fold change permeability is 0.8.

With `COc1ccc(Cc2nccc3cc(OC)c(OC)cc23)cc1OC` as the molecule, how does the fold change permeability read?
The fold change permeability was 1.2.

With `COC(=O)[C@@H](N)CCCN=C(N)N[N+](=O)[O-]` as the molecule, how does the fold change permeability read?
The fold change permeability was 0.9.

For `Clc1ccc(C(Cn2ccnc2)OCc2csc3c(Cl)cccc23)c(Cl)c1` (stereo unspecified), which fold change permeability is on record?
The fold change permeability was 1.2.

With `CN(C(=O)Cc1ccc(Cl)c(Cl)c1)C(CN1CCCC1)c1cccc(OCC(=O)O)c1` (stereo unspecified) as the molecule, how does the fold change permeability read?
Its fold change permeability is 1.1.

Which fold change permeability does the source give for `NC(=O)c1cc(N2CC2)c([N+](=O)[O-])cc1[N+](=O)[O-]` here?
Its fold change permeability is 1.

With `CC1=NN=C(c2ccc(N)cc2)c2cc3c(cc2C1)OCO3` as the molecule, how does the fold change permeability read?
The fold change permeability was 1.1.

For `CCCN1CCC[C@H](c2cccc(O)c2)C1`, which fold change permeability is on record?
The fold change permeability was 1.

With `Nc1ncnc2c1ncn2[C@@H]1O[C@H](COP(=O)(O)CP(=O)(O)OP(=O)(O)O)[C@H](O)C1O` (stereo partly specified) as the molecule, how does the fold change permeability read?
The fold change permeability was 0.9.

For `CN1C(=O)CCS(=O)(=O)C1c1ccc(Cl)cc1` (stereo unspecified), which fold change permeability is on record?
Its fold change permeability is 1.3 (active).

Which fold change permeability does the source give for `CC(CCc1ccccc1)NC(C)C(O)c1ccc(O)cc1` (stereo unspecified) here?
Its fold change permeability is 0.8.

With `C=C(C)[C@H]1Cc2c(ccc3c2O[C@@H]2COc4cc(OC)c(OC)cc4[C@@H]2C3=O)O1` as the molecule, how does the fold change permeability read?
The fold change permeability was 1.7 (active).

For `CCOC(=O)c1ccc(-c2ccc(OC(=O)N(C)Cc3cccc(-c4ccncc4)c3)cc2)cc1`, which fold change permeability is on record?
The fold change permeability was 1.2.

Which fold change permeability does the source give for `CC(C)C[C@H](NP(=O)(O)O[C@@H]1O[C@@H](C)[C@H](O)[C@@H](O)[C@H]1O)C(=O)N[C@@H](Cc1c[nH]c2ccccc12)C(=O)O` here?
Its fold change permeability is 1.4 (active).

With `O=[N+]([O-])c1ccc2nc(N3CCNCC3)ccc2c1` as the molecule, how does the fold change permeability read?
The fold change permeability was 1.

Which fold change permeability does the source give for `COc1ccc(CCNCc2ccc(OC)c3ccccc23)cc1` here?
The fold change permeability was 1.7 (active).

Which fold change permeability does the source give for `CC(C)Oc1cccnc1N(C)C1CCN(Cc2ccccc2)CC1` here?
The fold change permeability was 1.5 (active).

For `CCCC[N+]1(C)C2CC(OC(=O)[C@H](CO)c3ccccc3)CC1C1OC12` (stereo partly specified), which fold change permeability is on record?
The fold change permeability was 0.8.

Which fold change permeability does the source give for `C=CCN1C[C@H](C)N([C@H](c2ccc(C(=O)N(CC)CC)cc2)c2cccc(OC)c2)C[C@H]1C` here?
Its fold change permeability is 0.7 (active).

With `COc1ccc(C(CN(C)C)C2(O)CCCCC2)cc1` (stereo unspecified) as the molecule, how does the fold change permeability read?
The fold change permeability was 1.

Which fold change permeability does the source give for `C[C@]12CCC3C(CC[C@H]4C[C@H](O)CC[C@]34C)C1CC[C@@H]2C(=O)CO` (stereo partly specified) here?
Its fold change permeability is 1.1.

For `Cn1cnc(CCN)c1`, which fold change permeability is on record?
The fold change permeability was 0.9.

With `CC(N)Cc1c[nH]c2ccc(OCc3cccs3)cc12` (stereo unspecified) as the molecule, how does the fold change permeability read?
Its fold change permeability is 1.3 (active).

Which fold change permeability does the source give for `OCc1cnc[nH]1` here?
The fold change permeability was 1.1.

Which fold change permeability does the source give for `O=C(O)c1nn(Cc2ccc(Cl)cc2Cl)c2ccccc12` here?
The fold change permeability was 1.9 (active).

For `Clc1ccc(C(c2ccc(Cl)cc2)n2cc[n+](CC(OCc3ccc(Cl)cc3Cl)c3ccc(Cl)cc3Cl)c2)cc1` (stereo unspecified), which fold change permeability is on record?
The fold change permeability was 1.3 (active).

Which fold change permeability does the source give for `CC(C)(C)c1cc(C(C)(C)C)c2c(c1)C(O)(C(F)(F)F)C(=O)O2` (stereo unspecified) here?
The fold change permeability was 1.2.

Which fold change permeability does the source give for `O=C[C@H](Cl)[C@@H](O)[C@H](O)[C@H](O)CO` here?
Its fold change permeability is 1.1.

For `c1ccc(C2CC2)c(OCC2=NCCN2)c1`, which fold change permeability is on record?
The fold change permeability was 1.

Which fold change permeability does the source give for `Cc1cc([C@@H]2CCCN2C)on1` here?
Its fold change permeability is 1.1.

Which fold change permeability does the source give for `CN1CC[C@@]2(C)c3cc(O)ccc3N(C)C12` (stereo partly specified) here?
The fold change permeability was 1.3 (active).

Which fold change permeability does the source give for `NC(=O)COc1c(F)cc(SCCNS(=O)(=O)c2ccccc2)cc1F` here?
Its fold change permeability is 0.9.

For `CC[C@@]1(O)C(=O)OCc2c1cc1n(c2=O)Cc2cc3ccccc3nc2-1`, which fold change permeability is on record?
Its fold change permeability is 1.4 (active).
